# Inconclusive results are not listed. Where a call stands in place of a potency, no number is given. The source made the active and inactive calls. Unless noted, calls come from the whole dose curve.
# What was measured:
# [1] = qHTS for Inhibitors of the Functional Ribonucleoprotein Complex (vRNP) of Lassa (LASV) Arenavirus: LASV Primary Screen - GLuc reporter signal (AID 1347082; calls by dose curve; tested in HEK293 reporter line; note: nearly all actives have a fitted effect of over 60% in size; note: potency is the fitted concentration of half-maximal effect)
# [2] = qHTS for Inhibitors of the Functional Ribonucleoprotein Complex (vRNP) of Lassa (LASV) Arenavirus: Viability assay - alamar blue signal for LASV Primary Screen (AID 1347083; calls by dose curve; tested in HEK293 reporter line; note: nearly all actives have a fitted effect of over 80% in size; note: potency is the fitted concentration of half-maximal effect)
# [3] = qHTS for Inhibitors of the Functional Ribonucleoprotein Complex (vRNP) of Lymphocytic Choriomeningitis Arenaviruses (LCMV): Viability assay - alamar blue signal for LCMV Primary Screen (AID 1347085; calls by dose curve; tested in HEK293 reporter line; note: nearly all actives have a fitted effect of over 80% in size; note: potency is the fitted concentration of half-maximal effect)
# [4] = molecular target: Nucleoprotein (Lymphocytic choriomeningitis virus (strain Armstrong)) (UniProt P09992); assay: qHTS for Inhibitors of the Functional Ribonucleoprotein Complex (vRNP) of Lymphocytic Choriomeningitis Arenaviruses (LCMV): LCMV Primary Screen - GLuc reporter signal (AID 1347086); note: nearly all actives have a fitted effect of over 70% in size; note: potency is the fitted concentration of half-maximal effect
# Chain of Nucleoprotein (Lymphocytic choriomeningitis virus (strain Armstrong)) (P09992 whole entry, looked up): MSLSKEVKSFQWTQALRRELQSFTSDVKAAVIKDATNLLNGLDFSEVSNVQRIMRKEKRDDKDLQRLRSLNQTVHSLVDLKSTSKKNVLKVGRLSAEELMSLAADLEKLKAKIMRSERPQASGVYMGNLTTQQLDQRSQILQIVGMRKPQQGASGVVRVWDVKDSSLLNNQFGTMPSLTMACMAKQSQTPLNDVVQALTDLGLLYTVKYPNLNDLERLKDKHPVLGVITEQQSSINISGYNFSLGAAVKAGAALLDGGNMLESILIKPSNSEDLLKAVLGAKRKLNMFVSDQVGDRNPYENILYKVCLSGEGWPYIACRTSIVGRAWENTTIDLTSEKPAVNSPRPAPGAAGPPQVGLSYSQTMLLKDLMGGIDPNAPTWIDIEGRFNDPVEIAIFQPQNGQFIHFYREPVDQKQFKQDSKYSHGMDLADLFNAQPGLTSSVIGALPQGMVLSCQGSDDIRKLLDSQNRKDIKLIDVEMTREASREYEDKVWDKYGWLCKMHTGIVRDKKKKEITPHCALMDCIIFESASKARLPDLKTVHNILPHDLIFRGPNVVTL
# [5] = Cytotoxicity counterscreen for inhibitors of SARS-CoV-2 cell entry (AID 1645845); note: nearly all actives have a fitted effect of over 50% in size
# Method in brief: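 HEK293-ACE2 cells (Expi293F stably expressing human ACE2) seeded overnight, then compound for 1 h plus 48 h at 37C. Viability as ATP content by luminescence; normalized to wells with cells and media-only wells.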
# [6] = Primary qHTS to identify inhibitors of SARS-CoV-2 cell entry (AID 1645846); details: activity change, negative = inhibition: at 57.1 µM (top of the series) unless noted; note: nearly all actives have a fitted effect of over 45% in size
# Method in brief: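 Using luciferase-reporting pseudoviruses carrying Wuhan-Hu-1 spike, the screen tracks entry into stably ACE2-expressing cells over 48 hr. Activity is expressed relative to spike particles versus particles lacking any fusion protein.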
# [7] = molecular target: Alpha-galactosidase (Coffea arabica) (UniProt Q42656); assay: Counterscreen for Glucocerebrosidase Inhibitors: qHTS Assay for Coffee Bean alpha-Galactosidase at pH 4.5 (AID 957; active = well fitted curve in the direction sought with a large enough effect; an effect the other way counts as inactive or inconclusive)
# Chain of Alpha-galactosidase (Coffea arabica) (Q42656 whole entry, looked up): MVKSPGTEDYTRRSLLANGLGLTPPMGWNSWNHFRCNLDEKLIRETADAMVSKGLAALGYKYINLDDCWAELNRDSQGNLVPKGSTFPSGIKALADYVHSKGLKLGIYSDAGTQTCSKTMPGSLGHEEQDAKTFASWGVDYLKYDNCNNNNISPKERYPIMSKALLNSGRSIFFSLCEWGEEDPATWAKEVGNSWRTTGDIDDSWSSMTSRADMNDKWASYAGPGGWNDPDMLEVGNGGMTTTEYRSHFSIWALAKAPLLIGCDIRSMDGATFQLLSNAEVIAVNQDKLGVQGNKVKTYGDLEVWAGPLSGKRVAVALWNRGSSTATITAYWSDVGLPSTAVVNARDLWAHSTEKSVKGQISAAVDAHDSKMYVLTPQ
# Method in brief: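 Green coffee bean enzyme (2 nM final) was incubated with compounds (0.7 nM to 77 uM) and 4-methylumbelliferyl alpha-D-galactopyranoside (80 uM final) in 50 mM citric acid, 0.005% Tween-20, pH 4.5, 20 min at room temperature; AC50 from Hill fits.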
# [8] = molecular target: Alpha-galactosidase (Coffea arabica) (UniProt Q42656); assay: Counterscreen for Glucocerebrosidase Inhibitors: qHTS Assay for Coffee Bean alpha-Galactosidase at pH 5.9 (AID 998; active = well fitted curve in the direction sought with a large enough effect; an effect the other way counts as inactive or inconclusive)
# Method in brief: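 Green coffee bean enzyme (2 nM) with 4-methylumbelliferyl alpha-D-galactopyranoside (80 uM) in 50 mM citric acid, 0.005% Tween-20, pH 5.9, 20 min at room temperature; compounds 0.7 nM–77 uM. Stopped at pH 10, fluorescence Ex365/Em440; Hill-fit AC50.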
# [9] = Validation screen for inhibitors of Lassa infection (AID 463096)
# [10] = Inducers of the Endoplasmic Reticulum Stress Response (ERSR) in human glioma: Validation (AID 504836; active = well fitted curve in the direction sought with a large enough effect; an effect the other way counts as inactive or inconclusive)
# Method in brief: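 Stably transfected U87-MG glioma cells carrying a GRP78-based luciferase sensor; 16 h compound incubation. Luminescence end-point read 10 min after Bright-Glo addition at room temperature.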
# [11] = molecular target: Bile acid receptor (Homo sapiens) (UniProt Q96RI1); assay: qHTS assay for small molecule agonists of farnesoid X receptor signaling (AID 588527); details: HEK293T FXR-UAS-bla, beta-lactamase ratio, 16 h; activation: stronger effect = higher value
# Chain of Bile acid receptor (Homo sapiens) (Q96RI1 whole entry, looked up): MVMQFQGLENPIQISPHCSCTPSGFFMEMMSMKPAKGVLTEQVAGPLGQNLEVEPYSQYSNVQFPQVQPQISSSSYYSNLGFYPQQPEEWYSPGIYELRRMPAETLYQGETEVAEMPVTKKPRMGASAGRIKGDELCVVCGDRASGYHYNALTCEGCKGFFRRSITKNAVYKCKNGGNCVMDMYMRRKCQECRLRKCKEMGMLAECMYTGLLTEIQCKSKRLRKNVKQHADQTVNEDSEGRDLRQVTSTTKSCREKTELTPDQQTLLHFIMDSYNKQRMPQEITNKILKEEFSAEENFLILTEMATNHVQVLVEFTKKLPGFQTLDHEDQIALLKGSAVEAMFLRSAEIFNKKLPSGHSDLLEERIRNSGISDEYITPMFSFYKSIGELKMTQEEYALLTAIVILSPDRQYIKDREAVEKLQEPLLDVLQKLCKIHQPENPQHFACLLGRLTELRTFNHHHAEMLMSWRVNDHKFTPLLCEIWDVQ
# Method in brief: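 Read-out: beta-lactamase reporter fluorescence with CCF4 substrate in GeneBLAzer FXR-UAS-bla HEK293T cells, after 16 h compound exposure at 37 C. Response scaled between DMSO basal (0%) and chenodeoxycholic acid at 100 uM (100%).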
# [12] = qHTS profiling of the MIPE4 collection as inhibitors of Plasmodium falciparum (3D7) proliferation (AID 743344; call rule not given here); details: P. falciparum 3D7 in erythrocytes, SYBR Green DNA fluorescence, 72 h; at 28.5 µM (top of the series) unless noted
# Method in brief: (§1)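 Erythrocytes infected with P. falciparum (0.3% parasitemia, 2.5% hematocrit) incubated with compounds 72 h at 37 C, 5% CO2. Lysis with saponin/Triton buffer containing SYBR Green I, overnight at room temperature in the dark; DNA fluorescence (485/535 nm) normalised to 0.29 uM artemisinin and DMSO.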
# [13] = qHTS profiling of the MIPE4 collection as inhibitors of Plasmodium falciparum (HB3) proliferation (AID 743347; call rule not given here); details: P. falciparum HB3 in erythrocytes, SYBR Green DNA, 72 h; at 28.5 µM (top of the series) unless noted
# Method in brief: as §1
smiles,measurement,setting,value
CC(C)c1nn(-c2c(Cl)cccc2Cl)c2nc(Cc3ccc(OCCO)cc3)[nH]c(=O)c12,Potency,[1],172 nM (active)
same,Potency,[2],217 nM (active)
same,Potency,[3],153 nM (active)
same,Potency,[4],243 nM (active)
same,Potency,[5],inactive
same,"activity change, negative = inhibition",[6],-95.3%
CCOC(=O)C1=C(N)Oc2ccc(Br)cc2C1C(C#N)C(=O)OCC (centres undefined),Potency,[1],inactive
same,Potency,[2],inactive
same,Potency,[3],inactive
same,Potency,[4],inactive
same,Potency,[5],inactive
same,"activity change, negative = inhibition",[6],-18.1%
CS(=O)(=O)N(Cc1ccco1)CC(O)Cn1c2ccccc2c2ccccc21 (centres undefined),Potency,[1],inactive
same,Potency,[2],inactive
same,Potency,[3],inactive
same,Potency,[4],inactive
same,Potency,[5],inactive
same,"activity change, negative = inhibition",[6],-37.4%
O=S(=O)(O)c1ccc2cc(N=Nc3cc(S(=O)(=O)O)c4cccnc4c3O)ccc2c1,Potency,[1],inactive
same,Potency,[2],inactive
same,Potency,[3],inactive
same,Potency,[4],inactive
same,Potency,[5],inactive
same,Potency,[6],inactive
O=C1CN2Cc3c(ccc(Cl)c3Cl)N=C2N1,Potency,[1],inactive
same,Potency,[2],inactive
same,Potency,[3],inactive
same,Potency,[4],inactive
same,Potency,[5],inactive
same,Potency,[6],inactive
COc1ccc(CC2=NN3C([C@@H](CCc4ccccc4)[C@@H](C)O)=NC(C)C3C(=O)N2)cc1OC (some centres undefined),Potency,[1],inactive
same,Potency,[2],inactive
same,Potency,[3],inactive
same,Potency,[4],inactive
same,Potency,[5],inactive
same,Potency,[6],inactive
OC[C@@H](O)[C@@H](O)[C@H](O)[C@@H](O)CO,Potency,[1],inactive
same,Potency,[2],inactive
same,Potency,[3],inactive
same,Potency,[4],inactive
same,Potency,[5],inactive
same,Potency,[6],inactive
CC(C)C[C@@H](N)[C@H](O)C(=O)N[C@H](C(=O)N[C@H](C(=O)N[C@@H](CC(=O)O)C(=O)O)C(C)C)C(C)C,Potency,[1],inactive
same,Potency,[2],inactive
same,Potency,[3],inactive
same,Potency,[4],inactive
same,Potency,[5],inactive
same,"activity change, negative = inhibition",[6],-14%
NCc1c[nH]c(=S)n1[C@H]1CCc2c(F)cc(F)cc2C1,Potency,[1],inactive
same,Potency,[2],inactive
same,Potency,[3],inactive
same,Potency,[4],inactive
same,Potency,[5],inactive
same,"activity change, negative = inhibition",[6],-19.7%
CCN1/C(=C/C(C)=O)Sc2ccc(OC)cc21,outcome,[7],inactive
same,outcome,[8],inactive
same,Potency,[9],inactive
same,outcome,[10],inactive
same,Potency,[1],inactive
same,Potency,[2],inactive
same,Potency,[3],inactive
same,Potency,[4],inactive
same,Potency,[5],inactive
same,"activity change, negative = inhibition",[6],-1.33%
CCC(C)N(C)C(=O)c1cc2ccccc2c(-c2ccccc2Cl)n1 (centres undefined),Potency,[9],inactive
same,outcome,[10],inactive
same,Potency,[1],inactive
same,Potency,[2],inactive
same,Potency,[3],inactive
same,Potency,[4],inactive
same,Potency,[5],inactive
same,"activity change, negative = inhibition",[6],4.18%
N#CC1(c2ccc(NC(=O)c3cccnc3NCc3ccncc3)cc2)CCCC1,Potency,[1],inactive
same,Potency,[2],inactive
same,Potency,[3],inactive
same,Potency,[4],inactive
same,Potency,[5],inactive
same,Potency,[6],inactive
CCCCCCCCCCCC(CC1OC(=O)C1CCCCCC)OC(=O)C(CC(C)C)NC=O (centres undefined),Potency,[1],inactive
same,Potency,[2],inactive
same,Potency,[3],inactive
same,Potency,[4],inactive
same,Potency,[5],inactive
same,"activity change, negative = inhibition",[6],0.438%
CCCc1c(OCCCOc2ccc(OCC(=O)O)cc2)ccc(C(C)=O)c1O,outcome,[7],inactive
same,outcome,[8],inactive
same,Potency,[9],inactive
same,outcome,[10],inactive
same,activation,[11],3% (inactive)
same,Potency,[1],inactive
same,Potency,[2],inactive
same,Potency,[3],inactive
same,Potency,[4],inactive
same,Potency,[5],inactive
same,"activity change, negative = inhibition",[6],-13.9%
CC(C)[C@H](O)C(=O)N[C@@H](C)C(=O)N[C@@H]1C(=O)N(C)CCc2ccccc21,Potency,[1],inactive
same,Potency,[2],inactive
same,Potency,[3],inactive
same,Potency,[4],inactive
same,Potency,[5],inactive
same,"activity change, negative = inhibition",[6],4.11%
CNC(=O)c1ccc2cc(C3(O)CCn4cncc43)ccc2c1 (centres undefined),Potency,[1],inactive
same,Potency,[2],inactive
same,Potency,[3],inactive
same,Potency,[4],inactive
same,Potency,[5],inactive
same,"activity change, negative = inhibition",[6],-19.9%
CN1C(=O)C[C@H](C(=O)N[C@@H](Cc2cnc[nH]2)C(=O)N2CCC[C@@H]2C(N)=O)NC1=O,"parasite growth, % of DMSO control",[12],86%
same,"growth, % of control",[13],48.7%
same,Potency,[1],inactive
same,Potency,[2],inactive
same,Potency,[3],inactive
same,Potency,[4],inactive
same,Potency,[5],inactive
same,Potency,[6],inactive
CC(=O)NC(CS)C(=O)O (centres undefined),Potency,[1],inactive
same,Potency,[2],inactive
same,Potency,[3],inactive
same,Potency,[4],inactive
same,Potency,[5],inactive
same,"activity change, negative = inhibition",[6],-1.31%
Nc1nc2c(c(=O)[nH]1)N(C=O)[C@H](CNc1ccc(C(=O)N[C@@H](CCC(=O)O)C(=O)O)cc1)CN2,Potency,[1],inactive
same,Potency,[2],inactive
same,Potency,[3],inactive
same,Potency,[4],inactive
same,Potency,[5],inactive
same,Potency,[6],inactive
C[C@H](Cc1ccc(O)c(O)c1)[C@@H](C)Cc1ccc(O)c(O)c1,outcome,[7],inactive
same,outcome,[8],inactive
same,Potency,[9],inactive
same,outcome,[10],inactive
same,Potency,[1],inactive
same,Potency,[2],inactive
same,Potency,[3],inactive
same,Potency,[4],inactive
same,Potency,[5],inactive
same,"activity change, negative = inhibition",[6],-10.6%
NC(=O)c1cccc(N)c1,outcome,[7],inactive
same,outcome,[8],inactive
same,Potency,[9],inactive
same,outcome,[10],inactive
same,Potency,[1],inactive
same,Potency,[2],inactive
same,Potency,[3],inactive
same,Potency,[4],inactive
same,Potency,[5],inactive
same,Potency,[6],inactive
Cn1cc(-c2ccc3ncc(Cc4ccc5ncccc5c4)n3n2)cn1,Potency,[1],inactive
same,Potency,[2],inactive
same,Potency,[3],inactive
same,Potency,[4],inactive
same,Potency,[5],inactive
same,Potency,[6],inactive
O=[N+]([O-])c1cn2c(n1)OC[C@@H](OCc1ccc(OC(F)(F)F)cc1)C2,Potency,[1],inactive
same,Potency,[2],inactive
same,Potency,[3],inactive
same,Potency,[4],inactive
same,Potency,[5],inactive
same,"activity change, negative = inhibition",[6],-9.12%
